“And” between values parts separate entries of the source, which are not always exact repeats. Identical values can stand only once. The whole screen tested about 5,500 compounds, of which about 2,000 (36%) were called active. About 18% were inconclusive and are not listed. Rule as the data show it: active = normalized growth mostly below about 0.91 (no sharp cut-off); inconclusive = no clear call, values can overlap the other calls; inactive = mostly above about 0.92. This is one part of the list.
Experiment: chemical genetic growth profiling, strain panel (AID 1159580);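 also: tested at 20 µM; growth read once vehicle control cultures reached saturation at 30 °C; 1 = growth at the plate median or of vehicle wells; lower values mean less growth of the strain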
Conditions: S. cerevisiae deletion strains, growth OD

Measured: normalized growth

Cn1cnc2c1c(=O)[nH]c(=O)n2C
inactive: locus YAL013W, strain DEP1, active compounds read low 1.01 | locus YAL021C, strain ccr4, active compounds read low 0.952 | locus YAL026C, strain drs2, active compounds read low 0.989 | locus YAL030W, strain snc1, active compounds read low 0.985 | locus YAL040C, strain CLN3, active compounds read low 0.992 | locus YBL061C, strain skt5, active compounds read low 0.985 | locus YBR009C, strain hhf1, active compounds read low 0.997 | locus YBR021W, strain FUR4, active compounds read low 0.991 | locus YBR023C, strain chs3, active compounds read low 1 | locus YBR171W, strain sec66, active compounds read low 0.99 | locus YBR229C, strain ROT2, active compounds read low 1.01 | locus YBR231C, strain swc5, active compounds read low 0.985 | locus YBR279W, strain paf1, active compounds read low 0.997 | locus YCL011C, strain gbp2, active compounds read low 0.978 | locus YCL016C, strain dcc1, active compounds read low 0.993 | locus YCL029C, strain bik1, active compounds read low 1.03 | locus YCL061C, strain MRC1 (second series), active compounds read low 1.01 | locus YCL061C, strain MRC1, active compounds read low 0.984 | locus YCL069W, strain vba3, active compounds read low 0.983 | locus YCR088W, strain abp1, active compounds read low 0.991 | locus YDL005C, strain med2, active compounds read low 0.989 | locus YDL035C, strain GPR1, active compounds read low 1.01 | locus YDL040C, strain nat1, active compounds read low 0.992 | locus YDL074C, strain BRE1, active compounds read low 1.02 | locus YDL101C, strain DUN1, active compounds read low 1.02 | locus YDL134C, strain PPH21, active compounds read low 1.01 | locus YDL185W, strain tfp1, active compounds read low 1.01 | locus YDL192W, strain arf1, active compounds read low 1.01 | locus YDR001C, strain nth1, active compounds read low 0.984 | locus YDR069C, strain doa4, active compounds read low 0.959 | locus YDR101C, strain arx1, active compounds read low 1.01 | locus YDR137W, strain rgp1, active compounds read low 1.03 | locus YDR150W, strain NUM1, active compounds read low 1.01 | locus YDR159W, strain sac3, active compounds read low 0.973 | locus YDR162C, strain NBP2, active compounds read low 1.01 | locus YDR195W, strain ref2 0.944 | locus YDR297W, strain sur2, active compounds read low 0.991 | locus YDR318W, strain mcm21, active compounds read low 1.03 | locus YDR334W, strain swr1, active compounds read low 0.98 | locus YDR335W, strain msn5, active compounds read low 0.976 | locus YDR363W, strain ESC2, active compounds read low 0.998 | locus YDR388W, active compounds read low 1.01 | locus YDR392W, strain spt3, active compounds read low 0.993 | locus YDR502C, strain sam2, active compounds read low 1 | locus YEL003W, strain gim4, active compounds read low 0.988 | locus YEL037C, strain rad23, active compounds read low 0.993 | locus YEL061C, strain CIN8 (second series), active compounds read low 0.974 | locus YEL061C, strain CIN8, active compounds read low 1.01 | locus YER002W, strain NOP16, active compounds read low 1.04 | locus YER015W, strain faa2, active compounds read low 0.981 | locus YER016W, strain bim1, active compounds read low 0.991 | locus YER110C, active compounds read low 1.01 | locus YER111C, strain swi4, active compounds read low 0.985 | locus YER155C, strain BEM2 (second series), active compounds read low 1 | locus YER155C, strain BEM2, active compounds read low 1.01 | locus YER167W, strain BCK2, active compounds read low 1.01 | locus YFR010W, strain ubp6, active compounds read low 0.971 | locus YGL078C, strain dbp3, active compounds read low 1.01 | locus YGL086W, strain mad1, active compounds read low 1 | locus YGL167C, strain pmr1, active compounds read low 0.976 | locus YGL173C, strain kem1, active compounds read low 0.988 | locus YGL227W, strain vid30, active compounds read low 0.994 | locus YGL240W, strain doc1, active compounds read low 0.966 | locus YGL248W, strain PDE1, active compounds read low 1.01 | locus YGL253W, strain hxk2, active compounds read low 0.99 | locus YGR078C, strain PAC10, active compounds read low 1.01 | locus YGR135W, strain pre9, active compounds read low 1.02 | locus YGR229C, strain SMI1, active compounds read low 1.02 and 1.05 | locus YGR252W, strain gcn5, active compounds read low 1.01 | locus YHR013C, strain ard1, active compounds read low 0.961 | locus YHR027C, strain rpn1, active compounds read low 0.972 | locus YHR030C, strain SLT2, active compounds read low 1.01 and 0.97 | locus YHR079C, strain IRE1 (second series), active compounds read low 1.02 | locus YHR079C, strain IRE1, active compounds read low 0.996 | locus YHR094C, strain hxt1, active compounds read low 1.01 | locus YHR129C, strain ARP1, active compounds read low 1.01 | locus YHR142W, strain chs7, active compounds read low 0.999 | locus YHR200W, strain rpn10, active compounds read low 1 | locus YIL066C, strain RNR3, active compounds read low 1.02 | locus YIL073C, strain SPO22, active compounds read low 1.05 | locus YIL125W, strain kgd1, active compounds read low 1.01 | locus YIR030C, strain dcg1, active compounds read low 1.01 | locus YJL092W, strain hpr5, active compounds read low 0.989 | locus YJL095W, strain BCK1 (second series), active compounds read low 0.996 | locus YJL095W, strain BCK1, active compounds read low 1.03 and 0.985 | locus YJL115W, strain asf1, active compounds read low 0.976 | locus YJL129C, strain trk1, active compounds read low 0.963 | locus YJL134W, strain LCB3, active compounds read low 1.01 | locus YJL154C, strain vps35, active compounds read low 0.995 | locus YJL164C, strain tpk1, active compounds read low 0.978 | locus YJL166W, strain qcr8, active compounds read low 0.992 | locus YJL168C, strain set2, active compounds read low 1.01 | locus YJL187C, strain SWE1 (second series), active compounds read low 1.03 | locus YJL187C, strain SWE1, active compounds read low 0.983 | locus YJR043C, strain POL32, active compounds read low 1.01 | locus YJR066W, strain TOR1, active compounds read low 0.963
